Source: PubChem BioAssay
CHX counter – Cycloheximide Counterscreen for Small Molecule Inhibitors of Shiga Toxin; AID 2314, 2010; actives 12% (n = 300,000); max response, %; cell reporter, cycloheximide protein synthesis inhibition counterscreen; in the data active = max response mostly above about 13%, no sharp cut-off; inactive = mostly below about 14%; also: read at 38.3 µM for the half of the compounds with a filed dose; 0% is about no effect
Pf growth 96h – Primary qHTS for delayed death inhibitors of the malarial parasite plastid, 96 hour incubation; P. falciparum luciferase reporter growth, 96 h; AID 504834, 2011; actives 6.9% (n = 320,000); Potency, µM (titrated, usually from 28.7 µM), inactives show top-dose activity change, negative = inhibition, most hits filed as inhibitors; also: potency is read from the fitted curve at half-maximal effect; % is scaled to controls: 0 for no effect and ±100 for the full control effect
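96 h incubation, 37 C, 5% CO2, of luciferase-reporter P. falciparum-infected RBCs (2% hematocrit, 0.05% parasitemia final) with test compounds; endpoint luminescence.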
Giardia FBPA inh – qHTS Assay for Inhibitors of Fructose-1,6-bisphosphate Aldolase from Giardia Lamblia; A8B2U2; purified Giardia FBPA; actives 0.71% (n = 290,000); Potency, µM (series often up to 59.6 µM), for inactives: at the top dose activity, negative = inhibition, usual class: inhibitors; also: potency is read from the fitted curve at half-maximal effect; % is scaled to controls: 0 for no effect and ±100 for the full control effect; nearly all actives have a fitted effect of over 55% in size
Target sequence (A8B2U2 whole entry, looked up): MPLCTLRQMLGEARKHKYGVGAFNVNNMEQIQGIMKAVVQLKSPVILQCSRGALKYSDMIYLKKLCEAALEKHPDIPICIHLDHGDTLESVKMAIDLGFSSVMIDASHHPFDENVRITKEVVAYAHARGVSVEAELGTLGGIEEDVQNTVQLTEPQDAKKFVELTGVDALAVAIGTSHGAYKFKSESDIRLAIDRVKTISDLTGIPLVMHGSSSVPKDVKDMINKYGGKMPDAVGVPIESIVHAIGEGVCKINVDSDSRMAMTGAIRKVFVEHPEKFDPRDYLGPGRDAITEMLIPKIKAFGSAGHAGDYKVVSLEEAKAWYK
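Giardia FBPA (40 nM reagent) was preincubated 10 min at RT with compound (up to 57.5 uM final), then substrate plus GAPDH/TPI/NAD/arsenate coupling system with diaphorase/resazurin was added; resorufin fluorescence (525/598 nm) was read after 20 min.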
Pf growth 48h – Primary qHTS for delayed death inhibitors of the malarial parasite plastid, 48 hour incubation. P. falciparum luciferase growth in erythrocytes, 48 h. Potency, µM (titrated, usually from 28.7 µM), inactives show top-dose activity change, negative = inhibition, actives largely listed as inhibitors. actives 5.9% (n = 310,000). AID 504832, 2011; also: potency is read from the fitted curve at half-maximal effect; % is scaled to controls: 0 for no effect and ±100 for the full control effect
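Luciferase-expressing P. falciparum in infected erythrocytes (2% hematocrit, 0.1% parasitemia final) in RPMI 1640/0.5% Albumax were exposed to compound for 48 hours at 37 C, 5% CO2; growth read as luminescence.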
Shiga toxin inh – A qHTS for Small Molecule Inhibitors of Shiga Toxin. Vero cells, Shiga toxin protein synthesis inhibition reporter. inhibition, % at 38.7 µM. actives 9.2% (n = 290,000). AID 2315, 2010; in the data active = inhibition mostly above about 28%, no sharp cut-off; inactive = mostly below about 43%; also: 0% is about no effect
NS1 function inh – qHTS Assay for Inhibitors of Influenza NS1 Protein Function; Potency, µM (top dose mostly 46.1 µM), inactives show top-dose activity, positive = more growth; actives 0.4% (n = 270,000); calls by dose curve; also: potency is read from the fitted curve at half-maximal effect; actives are rising curves; nearly all actives have a fitted effect of over 50% in size
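Read-out: OD600 growth recovery of NS1-expressing budding yeast. Cells grown overnight at 30C in -URA glucose medium, washed, resuspended and diluted 1:100 in 2% galactose assay medium, pH 6.0. Same strain lacking NS1 served as positive control.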
* marks the source's active call; other numbers are inactive results; ? = inconclusive; / = not tested or not shown; [ ] = another dose, or the depositor's remark. This is a sample that favours compounds with a hit; in the whole collection about 21% have one here. Unless noted, calls follow the shape of the dose curve; as a rule, active = well fitted curve in the direction sought with a large enough effect; inconclusive = small, poorly fitted or top-dose-only effect, or another doubt; inactive = no such curve, though single readings can be large; an effect the other way counts as inactive or inconclusive.

SMILES	CHX counter	Pf growth 96h	Giardia FBPA inh	Pf growth 48h	Shiga toxin inh	NS1 function inh
Cc1cccc(NC(=O)c2ccc3c(c2)OCCO3)n1	45*	361%	/	251%	50*	-6%
COc1ccc(OC)c(NC(=O)c2cc(S(=O)(=O)N(C)C)ccc2N2CCCC2)c1	/	?	/	13µM*	/	/
COc1ccccc1CCNC(=O)c1csc2c1CCCC2	13	?	-2%	?	38*	/
CCN(C(=O)CC(C)C)c1nnc(Cn2nnc3ccccc32)s1	5	34%	0%	-17%	21	/
CC(NC(=O)c1cc(COc2ccc3ncccc3c2)on1)c1ccc(F)cc1 (stereo unspecified)	5	-2%	-9%	?	7	-2%
O=C(c1sc2cc([N+](=O)[O-])ccc2c1Cl)N1CCCCC1	20	?	-4%	1%	0	4%
O=C(CSc1nc2nn(-c3ccccc3)c(=O)c-2c2n1CCCCC2)Nc1ccccc1[N+](=O)[O-]	/	6.6µM*	/	?	/	/
COc1ccccc1N1CCN(C(=O)c2cc(-c3ccccc3O)on2)CC1	1	-3%	8%	?	2	-5%
COC(=O)C1CCN(C(=O)/C=C/c2ccc3c(c2)OCO3)CC1	15*	?	4%	187%	/	-1%
COc1ccccc1NC(=O)COC(=O)CCn1c(C)csc1=O	/	8%	/	-14%	/	/
Cc1ccccc1NC(=O)N1C2CCCC1CC(NC(=O)C(C)(C)C)C2 (stereo unspecified)	-3	12µM*	1%	0%	28	-1%
O=C(NCCCO)c1c(O)c2cccc3c2n(c1=O)CCC3	6	-11%	7%	3%	42	-44%
Cc1ccccc1CSc1nnc(-c2ccccn2)n1C	26*	83%	2%	47%	90*	-9%
COc1ccc(-n2cc(CNCc3cccnc3)c(-c3cccc(F)c3)n2)cc1	16	?	1%	13µM*	51	1%
CCOC(=O)CCC(=O)NCc1ccc2c(c1)cc(C)n2C	1	35%	-22%	?	-26	-8%
COC(=O)C1=C(C)NC(=O)NC1c1ccc2ccccc2c1 (stereo unspecified)	2	10µM*	12%	?	-5	5%
CCCCOC(=O)CSc1nc2ccccc2o1	2	9%	-10%	35%	13	1%
O=S(=O)(NCCN1CCOCC1)c1ccc(F)c(Cl)c1	-1	24%	-9%	26%	-2	2%
CCc1nn(CC(=O)NCCc2ccc(OC)cc2OC)c(=O)c2cc3occc3n12	-10	13%	/	1%	-9	7%
NC(Cc1ccccc1)c1nc2ccccc2[nH]1 (stereo unspecified)	18*	28%	10%	32%	48*	9%
CCN1CCc2c(C#N)c(N3CCOCC3)nc(N3CCOCC3)c2C1	-3	?	1%	/	-6	0%
O=C(CNCc1cccs1)NC12CC3CC(CC(C3)C1)C2	14*	5.9µM*	?	10%	30	/
Cc1ccc(Cl)cc1N1CCN(CCCNC(=O)c2nnc(Cc3cccc(Cl)c3)o2)CC1	-5	/	/	/	-3	/
c1ccc2c(c1)CCN(C1=Nc3cccc4cccc1c34)C2	35*	?	?	?	49*	/
Cc1cccnc1NC(=O)C1CCCN1S(=O)(=O)c1ccc(Cl)cc1 (stereo unspecified)	-4	17%	/	13%	-18	5%
SMILES	CHX counter	Pf growth 96h	Giardia FBPA inh	Pf growth 48h	Shiga toxin inh	NS1 function inh
Cc1ccc(O)c(NC(=S)NC(=O)C(C)C)c1	16*	3%	-7%	16%	52*	-3%
CC(=O)Nc1ccc(N(C(=O)CNC(=O)c2cccs2)C(C(=O)NC(C)(C)C)c2ccccc2)cc1 (stereo unspecified)	-1	?	0%	?	-28	3%
NC(N)=N/N=C/c1ccc(OCc2ccccc2)cc1	-2	1.5µM*	-8%	1.5µM*	20	-7%
CCOC(=O)N1CCN(C(=O)c2cn(CC)c3ccc(S(=O)(=O)N4CCOCC4)cc3c2=O)CC1	-3	4.7µM*	/	13%	-10	1%
COC(=O)c1[nH]c2cccc(C)c2c1NC(=O)CN1CCN(C(=O)c2ccco2)CC1	-7	12µM*	-1%	?	16	8%
COCCNC(=O)c1ccc(CS(=O)(=O)c2cccc(C(F)(F)F)c2)o1	-3	?	5%	-1%[0.00184 µM]	-12	4%
COC(=O)c1cc(C(=O)c2ccc(C(C)(C)C)cc2)c[nH]1	32*	24%	-3%	-27%	97*	2%
CCc1ccc(C(=O)COC(=O)c2n[nH]c3ccccc23)cc1	48*	120%	0%	130%	87*	/
O=C(Cn1c(NCCCO)nc2ccccc21)c1ccc(Cl)cc1Cl	-2	9.3µM*	?	1.7µM*	-6	2%
O=C(Nc1cccc(Br)c1)c1ccc(Cl)c(S(=O)(=O)N2CCOCC2)c1	21*	-3%	3%	6.6µM*	35	-4%
CC1Oc2ccccc2OC1C(=O)Nc1ccccn1 (stereo unspecified)	-1	10%	6%	5.9µM*	-1	-4%
CCOC(=O)C1=C(C)NC(=O)NC1c1c(OCC(=O)N2CCCCC2)ccc2ccccc12 (stereo unspecified)	-7	25%[5.75 µM]	-1%	12µM*	-2	5%
CCOc1ccc(OCCC(=O)OCC(=O)NC2CCCCC2)cc1	7	-27%	-3%	21%	-8	7%
Cc1ccc(NC(=O)c2sc3ncn(CC(=O)N4CCOCC4)c(=O)c3c2C)c(Br)c1	-6	12µM*	/	18%	-5	8%
COc1cccc(NC(=O)c2ccccc2Br)c1	28*	-16%	0%	111%	/	-5%
O=C(N/N=C/c1ccccn1)c1cc(-c2ccc(Br)s2)[nH]n1	-6	22%	9%	?	-7	14%
Cc1nnc2sc(SCC(=O)Nc3nccs3)nn2c1=O	2	1.7µM*	-12%	?	-1	?
